Assay outcomes (PubChem)
An excerpt weighted towards active compounds, which were near 15% of everything screened.
Pf growth 48h: Primary qHTS for delayed death inhibitors of the malarial parasite plastid, 48 hour incubation. P. falciparum luciferase growth in erythrocytes, 48 h. Potency, µM (top dose mostly 28.7 µM), inactives show at the highest dose activity change, negative = inhibition, usual class: inhibitors. 5.9% of 310,000 active. AID 504832, 2011; also: potency is read from the fitted curve at half-maximal effect; % is scaled to controls: 0 for no effect and ±100 for the full control effect
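Read-out is firefly luciferase luminescence from an integrated reporter in P. falciparum, so falling signal marks reduced parasite growth. Infected erythrocytes were at 2% hematocrit and 0.1% parasitemia (final) in Albumax-supplemented RPMI 1640.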
Sm TGR block: qHTS Assay for the Inhibitors of Schistosoma Mansoni Peroxiredoxins; Schistosoma mansoni thioredoxin glutathione reductase (TGR), Q962Y6; purified TGR, DTNB reduction, TNB absorbance 405 nm; Potency, µM (highest dose often 114 µM), without a hit: top-dose activity change, negative = inhibition, usual class: inhibitors; 3% of 360,000 active; also: potency is read from the fitted curve at half-maximal effect; % is scaled to controls: 0 for no effect and ±100 for the full control effect; nearly all actives have a fitted effect of over 60% in size
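Kinetic colorimetric format: TGR-catalysed, NADPH-driven DTNB reduction monitored via TNB absorbance. Enzyme dispensed at 20 nM; compound exposure 15 min at room temperature before reaction start.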
HCV inhibitor: qHTS Assay for Inhibitors of Hepatitis C Virus (HCV). Huh7.5.1 HCVcc-Cre infection, luciferase reporter, 44 h. Potency, µM (series often up to 41.8 µM), for inactives: at the highest dose activity change, negative = inhibition, actives largely listed as inhibitors. 3.4% of 340,000 active; also: potency is read from the fitted curve at half-maximal effect; % is scaled to controls: 0 for no effect and ±100 for the full control effect
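Antiviral activity was scored by luciferase reporter output from cells infected with HCVcc-Cre (~0.5 moi) in presence of compound, 44 h infection period, cells seeded 1,000/well 4 h prior.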
Pf growth 96h: Primary qHTS for delayed death inhibitors of the malarial parasite plastid, 96 hour incubation; P. falciparum luciferase reporter growth, 96 h; Potency, µM (highest dose often 28.7 µM), without a hit: at the top dose activity change, negative = inhibition, usual class: inhibitors; 6.9% of 320,000 active; AID 504834, 2011; also: potency is read from the fitted curve at half-maximal effect; % is scaled to controls: 0 for no effect and ±100 for the full control effect
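Compounds incubated with erythrocytes infected by luciferase-expressing P. falciparum (2% hematocrit, 0.05% parasitemia final) for 96 hours, 37 C in 5% CO2. Growth inhibition scored as decreased luciferase luminescence.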
HCMV antiviral: qHTS Assay for inhibitors of the human cytomegalovirus (HCMV); HFF cells, HCMV-luciferase reporter, 72 h; active compounds read low; activity change, negative = inhibition, % at 57.5 µM; 4.5% of 410,000 active; AID 1259415, 2018; in the data active = activity change below about -60%; inconclusive = no clear call, values can overlap the other calls; inactive = above about -39%; also: % is scaled to controls: 0 for no effect and ±100 for the full control effect
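Screen run at 2 compound doses on HFFs infected with reporter HCMV, MOI 1 PFU/cell. Luciferase activity from cell lysates at 72 h post infection gave inhibition relative to buffer-only and Salinomycin wells.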
SARS PLpro yeast: qHTS of Yeast-based Assay for SARS-CoV PLP; S. cerevisiae expressing SARS-CoV PLpro, growth rescue; Potency, µM (highest dose often 32.9 µM), inactives show at the top dose activity, positive = growth rescue, hits mostly activators; 0.19% of 330,000 active; calls by dose curve; also: potency is read from the fitted curve at half-maximal effect; 0% is about no effect; nearly all actives have a fitted effect of over 55% in size
* marks the source's active call; other numbers are inactive results; ? = inconclusive; · = no result given; [ ] = dose if it differs, or a comment. Unless noted, calls follow the shape of the dose curve; as a rule, active = well fitted curve in the direction sought with a large enough effect; inconclusive = small, poorly fitted or top-dose-only effect, or another doubt; inactive = no such curve, though single readings can be large; an effect the other way counts as inactive or inconclusive.

SMILES	Pf growth 48h	Sm TGR block	HCV inhibitor	Pf growth 96h	HCMV antiviral	SARS PLpro yeast
N#CCC(=O)Nc1ccc(C(=O)OCC(=O)N(C2CCCCC2)C2CCCCC2)cc1	11.7µM*	5.5%	-19.0%	?	-28.1	-2.8%
COc1ccccc1N1C(=O)c2cccc3c(Cl)ccc(c23)C1=O	-19.4%	-10.8%	?	19.6%	-82.2*	-1.1%
COc1ccc(COC(=O)C2=C(C)NC(=O)CC2c2cccc(Cl)c2Cl)cc1 (configuration not stated)	·	-0.8%	·	·	-26.0	·
O=[N+]([O-])C(/C=C(\Cl)[N+](=O)[O-])=C1N(Cc2ccc(Cl)nc2)CCN1Cc1ccc(Cl)nc1	2.33µM*	-34.5%	?	6.57µM*	-24.7	2.5%
CCn1c(C)nc2cc(NC(=O)Nc3cccc(C(C)=O)c3)ccc21	-8.5%[0.00184 µM]	-0.8%	-22.9%	-4.5%	-66.5*	9.5%
CCOC(=O)Nc1ccc(NS(=O)(=O)c2ccc(C)cc2)cc1	0.2%	-22.3%	?	-28.5%	56.3	-4.5%
Cc1ccc2c(=O)cc(C(=O)NCc3ccccc3)oc2c1	·	0.6%	·	·	-15.9	·
CC(Sc1nc2ccccc2[nH]1)C(=O)Nc1ccccc1F (configuration not stated)	140.1%	4.9%	3.0%	-24.4%	-73.0*	-0.9%
CC[C@H](C)C(N)c1cn([C@@H](CC(N)=O)C(=O)N2CCNCC2)nn1 (some centres not stated)	-18.5%	-10.3%	-0.9%	-4.2%	-13.5	1.5%
CCNc1nc(NC(C)C)nc(N(C#N)CCOc2ccccc2)n1	?	-15.1%	22.4µM*	·	53.6	-17.7%
CC(C)(C)c1ccc(/C([O-])=C(/C(=S)NCc2ccco2)[n+]2ccccc2)cc1	·	56.2µM*	·	-85.1%	·	-4.1%
O=C(CSc1nnc(-c2cccnc2)n1Cc1ccccc1)NCc1ccco1	-9.9%	12.6µM*	6.9%	87.3%	-28.2	-0.9%
CC(=O)Nc1ccc(C(=O)OCC(=O)Nc2c(C)n(C)n(-c3ccccc3)c2=O)cc1	·	·	19.0%	·	-28.4	6.3%
Cc1ccc2cccc(NS(=O)(=O)c3ccccc3)c2n1	?	0.8%	-5.4%	-25.9%	-80.0*	15.3%
CCOC(=O)/C=C(\C)Sc1cc(O)c2ccccc2c1O	1.47µM*	0.794µM*	?	1.65µM*	-100.1*	-7.2%
O=[N+]([O-])c1ccc2nc(/C=C/c3ccc(Cl)cc3)[nH]c2c1	8.28µM*	-7.3%	?	8.28µM*	-85.8*	-28.8%
CCOC(=O)c1c(C)[nH]c(C(=O)COC(=O)c2c(CC)noc2C)c1C	?	1.5%	14.1µM*	?	-5.8	-8.9%
CC(CC(=O)Nc1ccc2c(c1)c(=O)n(C)n2-c1cccs1)c1ccccc1 (configuration not stated)	·	·	·	·	-28.7	·
CCCCCCC(=O)NC(Nc1ccc(S(N)(=O)=O)cc1)C(Cl)(Cl)Cl (configuration not stated)	-7.0%	1.9%	-2.8%	-15.2%	-2.2	2.2%
COC(=O)c1cc2oc3ccccc3c2n1Cc1nc(-c2ccc(Cl)cc2)oc1C	·	2.4%	·	·	3.8	·
CC(=O)c1c(C)[nH]c(-c2ccccc2)nc1=S	?	12.5%	10.7%	-29.0%	35.3	0.4%
Cc1ccc(C)c(N2CCN(C(=O)C3CCCN(Cc4nc(-c5cccc(Cl)c5)oc4C)C3)CC2)c1 (configuration not stated)	·	-3.4%	·	·	-0.4	·
OC[C@H]1O[C@@H](c2nc(-c3ccc(CN4CCOCC4)cc3)no2)[C@H](O)[C@@H](O)[C@H]1O	·	·	·	·	13.5	·
COc1ccc(-c2cn(Cc3ccc(C(N)=O)cc3)c(-c3ccc(Cl)nc3)n2)cc1	?	-1.9%	11.1%	33.0%	122.6	-5.2%
COc1ccc(NC(=O)CSc2c3c(nc4ccc(Cl)cc24)CCCC3)cc1Cl	·	16.1%	·	·	-79.8*	·
